# Screens (PubChem BioAssay)
# VP16 counter – VP16 counterscreen qHTS for inhibitors of ROR gamma transcriptional activity; Drosophila S2 Gal4-VP16 UAS-luciferase, luminescence, 20 h; Potency, µM (doses to about 53.6 µM), for inactives: top-dose activity, negative = inhibition, most hits filed as inhibitors; 310,000 compounds, 3.5% hits; AID 2546, 2010;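 note: Gal4-VP16 expression switched on by copper sulfate through the metallothionein promoter; potency is the fitted concentration of half-maximal effect; nearly all actives have a fitted effect of over 50% in size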
# ELG1 repair inh – qHTS screen for small molecules that inhibit ELG1-dependent DNA repair in human embryonic kidney (HEK293T) cells expressing luciferase-tagged ELG1; HEK293T ELG1-luciferase reporter, luminescence, 16 h; DNA damage induced by 5-fluorouridine; Potency, µM (doses to about 46.1 µM), inactives show top-dose activity change, negative = inhibition, actives largely listed as inhibitors; 330,000 compounds, 2.3% hits; AID 504467, 2011; note: potency is the fitted concentration of half-maximal effect; nearly all actives have a fitted effect of over 55% in size
#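 DMSO vehicle served as the neutral condition. Each well held 2,000 cells given 5-fluorouridine plus compound; after 16 hr at 37 °C/5% CO2, ONE-Glo was added and luciferase measured 30 min later.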
# TSHR antagonist – Antagonists of the Thyroid Stimulating Hormone Receptor: HTS campaign; TSHR-expressing cells, TSH-stimulated cAMP HTRF, 2 h; stronger effect = lower value; activity change, negative = inhibition, % at 11.5 µM; 330,000 compounds, 0.2% hits;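 active = activity change below a set negative limit, meaning inhibition stronger than a set level, cut at about -70% in these data; inconclusive = activity change between two set negative limits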
#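 Read-out is FRET at 665 nm (cryptate excitation 337 nm) from a cryptate-tagged anti-cAMP antibody, competed by cell cAMP against cAMP-d2. Compounds are tested on freshly harvested TSHR cells challenged with 4nM TSH (EC80) for 2 hours at 37 deg C.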
# Coupling enz – qHTS Assay for Inhibitors of Fructose-1,6-bisphosphate Aldolase from Giardia Lamblia: Coupling assay counterscreen. AID 2472, 2010. 290,000 compounds, 0.67% hits. activity change, negative = inhibition, % at 58.2 µM, hits read low. coupling enzyme system counterscreen, AmpLite Red fluorescence; in the data active = activity change below about -30%
#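 Coupling enzymes only (glyceraldehyde-3-phosphate) + compound, at 57.5 uM final, 10 min RT; add substrate/coupling/AmpLite Red mix, 20 min RT; fluorescence ex 525/em 598 nm. Actives flag coupling-system interference.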
# RORgamma inh – qHTS for inhibitors of ROR gamma transcriptional activity | 310,000 compounds, 5.4% hits | Potency, µM (top dose mostly 53.6 µM), inactives show top-dose activity change, negative = inhibition, actives largely listed as inhibitors | Nuclear receptor ROR-gamma (Mus musculus), P51450 | Drosophila S2 Gal4-RORgamma UAS-luciferase reporter, 20 h; note: potency is the fitted concentration of half-maximal effect; nearly all actives have a fitted effect of over 60% in size
#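 Luminescence from a UAS-regulated Photinus luciferase reporter in stably transfected Drosophila Schneider cells is measured; decreased signal marks ROR gamma inhibition. Fusion expression is induced by 700 uM copper sulfate for 20 hr.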
# ELG1 FLuc counter – qHTS screen for small molecules that inhibit ELG1-dependent DNA repair: Hit Confirmation in Cell-Based Luciferin Assay. shares compounds with ELG1 repair inh. cell-free firefly luciferase luminescence counter-screen, ViewLux. Potency, µM (doses to about 46.1 µM), without a hit: at the top dose activity change, negative = inhibition, actives largely listed as inhibitors. 350 compounds, 3% hits; note: potency is the fitted concentration of half-maximal effect
# ELG1-Luc inh – HTS assay for small molecules that inhibit ELG1-dependent DNA repair in human embryonic kidney (HEK293T) cells expressing luciferase-tagged ELG1: Hit Confirmation; HEK293T ELG1-luciferase levels, luminescence; cells co-treated with 5-fluorouridine; shares compounds with ELG1 repair inh; 670 compounds, 68% hits; AID 624248, 2012; Potency, µM (highest dose often 46.1 µM), inactives show at the top dose activity change, negative = inhibition, hits mostly inhibitors; note: potency is the fitted concentration of half-maximal effect; nearly all actives have a fitted effect of over 55% in size
# ELG1 MMS Luc – confirmation of human ELG1 repair inhibitors, MMS stimulated; Potency, µM (highest dose often 46.1 µM), for the others: top-dose activity change, negative = inhibition, actives largely listed as inhibitors; HEK293T luciferase-tagged ELG1 level, MMS stimulated; shares compounds with ELG1 repair inh; 670 compounds, 53% hits; note: potency is the fitted concentration of half-maximal effect; nearly all actives have a fitted effect of over 60% in size
# ELG1 5FU viab – qHTS screen for small molecules that inhibit ELG1-dependent DNA repair: Hit Confirmation with 5FU Viability; 670 tested, under 10 active; cell viability with 5-FU, ELG1-dependent repair; AID 624250, 2012; Potency, µM (series often up to 46.1 µM), without a hit: top-dose activity change, negative = viability loss, actives largely listed as cytotoxic; shares compounds with ELG1 repair inh;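 note: ELG1-luc HEK293T cells cotreated with 5-fluorouridine at 10 µM final; potency is the fitted concentration of half-maximal effect; viability measured 16 h after compound addition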
# ELG1 MMS cell – qHTS screen for small molecules that inhibit ELG1-dependent DNA repair: Hit Confirmation with MMS Viability; 670 compounds, 33% hits; shares compounds with ELG1 repair inh; Cell viability with MMS, ELG1-dependent DNA repair; Potency, µM (titrated, usually from 46.1 µM), for inactives: top-dose activity change, negative = viability loss, usual class: cytotoxic;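 note: ELG1-luc HEK293T cells co-treated with 10 µM MMS; potency is the fitted concentration of half-maximal effect; viability read 16 h after compound addition; nearly all actives have a fitted effect of over 60% in size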
# ELG1 unstim viab – qHTS screen for small molecules that inhibit ELG1-dependent DNA repair: Hit Confirmation with Unstimulated Viability Assay | 900 compounds, 8% hits | shares compounds with ELG1 repair inh | Potency, µM (highest dose often 45.9 µM), for the others: at the top dose activity change, negative = loss of viability, most hits filed as cytotoxic | cell viability counter-screen, unstimulated, luminescence;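 note: potency is the fitted concentration of half-maximal effect; compound exposure lasted 16 hours before reading; nearly all actives have a fitted effect of over 55% in size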
# FLuc enzyme – qHTS screen for small molecules that inhibit ELG1-dependent DNA repair: Hit Confirmation in Biochemical Luciferin Assay; shares compounds with ELG1 repair inh; purified firefly luciferase, luminescence counter-screen; 350 compounds, 10% hits; AID 624253, 2012; Potency, µM (titrated, usually from 57.5 µM), without a hit: at the top dose activity, negative = inhibition, most hits filed as inhibitors; note: potency is the fitted concentration of half-maximal effect
# Starred values were filed as active, the others as inactive; ? = inconclusive; nt = not tested or not shown. Hits are enriched below; roughly 8% of the tested compounds scored in any of these assays. Unless noted, calls come from the whole dose curve; as a rule, active = well fitted curve in the direction sought with a large enough effect; inconclusive = small, poorly fitted or top-dose-only effect, or another doubt; inactive = no such curve, though single readings can be large; an effect the other way counts as inactive or inconclusive. % is set by controls: 0 for no effect and ±100 for the full control effect.
SMILES,VP16 counter,ELG1 repair inh,TSHR antagonist,Coupling enz,RORgamma inh,ELG1-Luc inh,ELG1 MMS Luc,ELG1 5FU viab,ELG1 MMS cell,ELG1 unstim viab,others
O=C1CC2OCC=C3CN4CCC56c7ccccc7N1C5[C@H]2[C@H]3C[C@H]46 (stereo not given in full) (tested in a mixture with another compound),-4%,nt,nt,nt,1%,nt,nt,nt,nt,nt,
CCOP(=S)(OCC)SCn1c(=O)oc2cc(Cl)ccc21,-20%,nt,nt,-2,38%,nt,nt,nt,nt,nt,
ClC1=C(Cl)C2(Cl)C3C(Cl)C(Cl)CC3C1(Cl)C2(Cl)Cl (stereo not given),-5%,nt,nt,nt,-19%,nt,nt,nt,nt,nt,
C[C@]12CCC3C(CCC4=CC(O)CC[C@@]43/C=N/O)C1(O)CCC2C1=CC(=O)OC1 (stereo not given in full),-19%,1.5µM*,?,2,-1%,1µM*,0.44µM*,?,1.3µM*,0.5µM*,
O=C(CCl)c1ccc(O)c(O)c1,nt,nt,nt,nt,nt,nt,nt,nt,nt,-9%,
CCN1C[C@]2(C)CC[C@H](O)[C@@]34C5C[C@@H]6[C@@H](OC)C[C@@](O)(C5[C@H]6O)[C@@H](CC23)[C@@H]14 (stereo not given in full),-10%,nt,nt,4,1%,nt,nt,nt,nt,nt,
CCCn1cc2c3c(cccc31)C1CC(C)CN(C)C1C2 (stereo not given),4%,4%,13,0,-31%,nt,nt,nt,nt,nt,
COc1ccc(C[C@H]2NC[C@H](O)[C@H]2OC(C)=O)cc1,nt,nt,nt,nt,nt,0.056µM*,0.025µM*,-12%,0.05µM*,0.011µM*,ELG1 FLuc counter=0.013µM*;FLuc enzyme=-2%
